Ba/F3 V617F tox: loss of viability in JAK2V617F-driven Ba/F3 cells | Ba/F3 EpoR-JAK2V617F viability, ATP luminescence | inhibition, % at 5.6 µM | 220,000 tested, 1.1% active | AID 1446;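 active = inhibition above the campaign mean plus 3 SD over all tested compounds, cut at about 24% in these data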;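 also: cytokine-independent growth of Ba/F3 cells driven by EpoR plus mutant JAK2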
APP 5UTR inh: APP translation inhibition | SH-SY5Y APP 5'UTR-luciferase reporter, luminescence | inhibition, % at 2 µM | 190,000 tested, 0.82% active | AID 1285;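 active = inhibition above a set limit, derived from the sample mean plus 3 SD, cut at about 45% in these data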
aSyn 5UTR inh: 5' untranslated region of α-synuclein, MLPCN primary screen; alpha-synuclein 5'UTR reporter, inhibitor activity; inhibition, % (tested at 7.5 µM); 300,000 tested, 0.82% active; AID 1813; in the data active = inhibition above about 60%;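 also: H4 neuroglioblastoma cells stably carrying SNCA 5'UTR luciferase fusion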
KLF5 inh: kruppel-like factor 5 inhibition. DLD-1 KLF5 promoter-luciferase reporter, luminescence. inhibition, % at 5 µM. 290,000 tested, 0.23% active. AID 1700;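 active = inhibition above a per-plate limit of that plate's mean compound inhibition plus 3 SD, cut at about 60% in these data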;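 also: higher means less KLF5 promoter-driven luciferase light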
IEC-6 cytotox: IEC-6 cytotoxicity, counter-screen for KLF5 inhibitors. 290,000 tested, 0.78% active. luminescence viability. inhibition, % at 5 µM. AID 1825
BaF3 tox: reduces parental Ba/F3 cell viability, JAK2V617F counter-screen; 220,000 tested, 1.1% active; AID 1486; CellTiter-Glo ATP luminescence; inhibition, % at 5.6 µM;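 active = inhibition above a per-campaign cutoff, the mean inhibition of all tested compounds plus 3 SD, cut at about 27% in these data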
IEC-6 cytotox cf: IEC-6 cytotoxicity, confirmation assay | shares compounds with IEC-6 cytotox | IEC-6 rat intestinal epithelial viability, luminescence | 1,900 tested, 63% active | inhibition, % at 5 µM | AID 1907
A number is an active result; n = inactive; x = no result shown. A selection: hits, their analogues and other compounds. The true share with any hit is near 2.2%. Rule as the data show it, unless noted: active = inhibition above about 22%; inactive = the rest.

SMILES	Ba/F3 V617F tox	APP 5UTR inh	aSyn 5UTR inh	KLF5 inh	IEC-6 cytotox	BaF3 tox	IEC-6 cytotox cf
Cc1nc2ccc(C(=O)N3c4ccccc4CC3C)cc2s1 (stereo not given)	n	n	n	n	25	n	34
O=C(c1ccco1)N1CCN(Cc2nnc(-c3ccccc3)o2)CC1	x	x	n	n	n	x	x
CCOC(=O)N1CCN(C(=O)C2CC(=O)N(c3ccc(C)cc3)C2)CC1 (stereo not given)	x	x	n	x	x	x	x
COC(=O)C1=C(NC(C)=O)CCS1	n	n	n	n	23	n	n
Nc1ncnc(N)c1N=Nc1ccccc1	x	x	111.8	n	35.6	x	n
CN(C)c1ccc(/C=C/c2cc[n+]([O-])cc2)cc1	n	n	n	n	n	n	x
CCc1cccc(NC(=S)Nc2cccc3ccccc23)c1	x	x	n	n	29.2	x	n
Cc1[nH]c2ccc(-c3n[nH]c(=S)n3-c3ccccc3)cc2c1C	n	n	n	n	49	n	32
COc1ccc(Cl)cc1NC(=O)CSc1nc(Nc2ccccc2)nc(N2CCOCC2)n1	x	x	n	n	30	x	n
CN(C)C(=S)Nc1nc2ccccc2s1	n	n	n	n	30	n	n
O=C(COc1ccc(Cl)cc1)Nc1ccc(N2CCN(C(=O)c3ccco3)CC2)cc1	n	n	n	n	n	n	x
Cc1ccc(S(=O)(=O)N(C)C)cc1NC(=O)CSc1nncs1	x	x	n	x	x	x	x
S=c1nc[nH]c2nc[nH]c12	x	x	67	n	83	x	69
CCOC(=O)C1CCN(C(=O)c2cc(S(=O)(=O)N3CCCCCC3)ccc2OC)CC1	x	x	n	x	x	x	x
O=S(=O)(O)c1cccc2c(N=Nc3ccc(O)c4ncccc34)cccc12	x	x	n	n	n	x	x
CC(C)c1ccc(NC(=O)CCc2ccccc2)cc1	x	x	n	n	29	x	52
C1=Nc2c(Nc3ccccc3)ncnc2Oc2ccccc21	n	n	n	n	53	n	33
C/C(Cl)=C\Cn1c(O)c(N=NC(N)=S)c2ccccc21	n	n	n	n	n	n	x
O=C(O)c1ccc(OCc2cn3ccccc3n2)cc1	n	x	n	n	n	n	x
Cc1ccc(S(=O)(=O)N2CCN(C(=O)C3CC3C)CC2)c(C)c1 (stereo not given)	x	x	n	x	x	x	x
CCn1c(C)nc2cc(C(=O)N/N=C/c3ccc(OC)cc3)ccc21	n	n	n	n	n	n	x
COc1ccccc1-c1nnc(NC(=O)c2ccc(S(=O)(=O)N(C)C)cc2)o1	n	n	n	n	n	n	x
O=C(N=Nc1c(O)[nH]c2ccc(Br)cc12)c1ccccc1-n1cccc1	77	92	x	n	55	77	54
CC(=O)Nc1ccc(NC(=O)c2nc(S(=O)(=O)Cc3cccc(C)c3)ncc2Cl)cc1	x	x	n	n	36	x	n
O=c1cc(CSc2ccc(Cl)cc2)nc(-c2ccccc2)[nH]1	n	n	n	n	n	n	x
SMILES	Ba/F3 V617F tox	APP 5UTR inh	aSyn 5UTR inh	KLF5 inh	IEC-6 cytotox	BaF3 tox	IEC-6 cytotox cf
CCOc1ccccc1OCC(=O)N/N=C(\C)Cc1ccc(OC)cc1	72	92	87	n	70	73	n
CCn1c2ccc(C)cc2c2n[nH]c(=S)nc21	x	x	n	n	n	x	x
Oc1ccccc1OCC(O)c1ccccc1 (stereo not given)	x	x	n	n	n	x	x
CCOC(=O)c1[nH]c(C)c(/C(O)=C2\C(=O)C(=O)N(CCN3CCOCC3)C2c2cccs2)c1C (stereo not given)	n	n	n	n	26	n	n
C=CCOc1c(Cl)cc(CNc2ccc(N(C)C)cc2)cc1OC	n	n	n	n	n	n	x
Cc1cc(C(=O)OCC(=O)NCc2ccco2)c(C)n1-c1ccc(F)cc1	n	75	80	n	45	n	57
Cc1ccc(Sc2ccc(NC(=O)CCl)cc2)cc1C	n	n	n	n	n	n	x
CCCN(CCC)CCNC(=O)c1cc2c(-c3ccc(Cl)cc3)nn(C)c2s1	x	x	n	n	22	x	n
COc1cc2[nH]c(C(=O)Nc3ccc(F)cc3)cc2c(OC)c1OC	x	x	n	n	57	x	27
Cc1cccc(OCC(=O)Nc2ccc(C(=O)NCc3cccnc3)cc2)c1	n	n	n	n	26	n	n
